From PubChem BioAssay (NCATS)
“And” between values parts separate entries of the source, which are not always exact repeats. Identical values can stand only once. Inconclusive results are not listed. The source made the active and inactive calls. Unless noted, calls come from the whole dose curve; as a rule, active = well fitted curve in the direction sought with a large enough effect; inconclusive = small, poorly fitted or top-dose-only effect, or another doubt; inactive = no such curve, though single readings can be large; an effect the other way counts as inactive or inconclusive.

Tests used:
[1] = target: Cytochrome P450 1A2 (Homo sapiens) (UniProt P05177); assay: p450-cyp1a2 (AID 410; calls by dose curve; note: potency is the fitted concentration of half-maximal effect;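 for activity change, negative = inhibition: -100% = full effect of reference inhibitor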)
Procedure, shortened: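 20nM CYP1A2, 100uM Luciferin-ME (=Km), 100mM KPO4; cpd 10 min RT; +NADPH regen, 60 min RT; stop/detect 20 min; luminescence. Normalized to furafylline 57 uM = full inhibition.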

[2] = target: Glucocorticoid receptor (Homo sapiens) (UniProt P04150); assay: GR-GFP Redistribution (AID 450;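 active = compounds whose dose series gives a full or clear partial fitted curve of increased nuclear translocation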; note: potency is the fitted concentration of half-maximal effect); conditions: U2OS GR-GFP nuclear translocation, laser cytometry, 2 h
[3] = target: Glucocorticoid receptor (Homo sapiens) (UniProt P04150); assay: GR-EFC Redistribution (AID 451; calls by dose curve; note: potency is the fitted concentration of half-maximal effect); conditions: CHO-K1 GR-EFC translocation, beta-gal luminescence, 2 h
Procedure, shortened: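 CHO-K1 cells expressing nuclear EA and GR-ED fragments of b-gal; compounds titrated up to 46 uM final, 2 h at 37 C. GR nuclear translocation read as complemented b-gal luminescence after 1 h RT detection.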

[4] = target: Mitogen-activated protein kinase 10 (Mus musculus) (UniProt Q61831); assay: JNK3 AlphaScreen Assay (AID 530; active = well fitted curve in either direction with a large enough effect, not every such curve was filed as active;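 note: kinase came from lysate of stimulated human HepG2 cells; signal reports phosphorylation of biotinylated GST-cJun 1-79 at Ser73 with 10 µM ATP; % is set by controls: 0 for no effect and ±100 for the full control effect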)
Procedure, shortened: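 HepG2 lysate (IL-1b/TNFa pre-activated) + biotin-GST-cJun 1-79 + anti-pSer73 cJun; cpd titration, 15 min RT; ATP 10 uM start; Tris pH 7.6, MgCl2, DTT, vanadate; beads in EDTA buffer; AlphaScreen.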

[5] = target: 3',5'-cyclic-AMP phosphodiesterase 4B (Homo sapiens) (UniProt Q07343); assay: qHTS Assay for Inhibitors of PDE-IV (AID 607; active = well fitted activation curve with a large enough effect in the main read-out, with a control signal flat, not every such curve was filed as active; note: % of control where 0% means no effect)
Procedure, shortened: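 Cell-based read-out of cAMP via a modified cyclic nucleotide-gated channel and membrane potential dye (535/590 nm) in HEK293 cells expressing PDE4 endogenously. Compounds tested up to 22.9 uM final; 100 uM RO 20-1724 reference.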

[6] = Primary qHTS for small molecule stabilizers of the endoplasmic reticulum resident proteome: Secreted ER Calcium Modulated Protein (SERCaMP) assay (AID 1508630); note: % is set by controls: 0 for no effect and ±100 for the full control effect
Procedure, shortened: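 The SH-SY5Y reporter protocol was run at 3 concentrations up to 38.3 uM (primary) or 11 concentrations (follow-up): 16 h compound, 100 nM thapsigargin for 4 h, then extracellular luciferase luminescence.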

[7] = target: Lysosomal acid glucosylceramidase (Homo sapiens) (UniProt P04062); assay: Glucocerebrosidase-p2 (AID 348; in the data active = potency below about 10 µM; note: potency is the fitted concentration of half-maximal effect); conditions: purified GBA, blue fluorogenic substrate, 40 min
Procedure, shortened: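 Normal human glucocerebrosidase (0.2 nM) with blue fluorogenic substrate (80 uM final) in citrate/phosphate pH 5.9 with 10mM sodium taurocholate, 0.01% tween-20; 40 min RT, NaOH/glycine stop; fluorescence Ex 365/Em 440; AC50 from a titration from 0.6 nM upwards.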

[8] = AP1 Signaling Pathway (AID 357; active = well fitted curve in either direction with a large enough effect, not every such curve was filed as active;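 note: ME-180 reporter cells stimulated with EGF at its EC50 level; % is set by controls: 0 for no effect and ±100 for the full control effect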); conditions: ME-180 AP-1-bla reporter, EGF-induced, beta-lactamase ratio, 5 h; at 7.69 µM (top of the series) unless noted
Procedure, shortened: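 In this screen, ME-180 cells in Opti-MEM with 0.5% dialyzed FBS received EC50 EGF and compound titrations for 5 h. AP-1 reporter beta-lactamase was detected via CCF4 ratio, giving AC50 for positive and negative modulators.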

[9] = NFAT Signaling Pathway (AID 444; active = well fitted curve in either direction with a large enough effect, not every such curve was filed as active;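 note: carbachol stimulus at about its EC50 of 1 µM final; % is set by controls: 0 for no effect and ±100 for the full control effect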); conditions: Jurkat NFAT-bla M1, carbachol, beta-lactamase ratio, 5 h; at 7.69 µM (top of the series) unless noted
Procedure, shortened: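 Jurkat cells with NFAT-driven β-lactamase reporter and co-expressed M1 receptor, stimulated with carbachol (final 1 uM, ~EC50), compound titration, 5 h at 37 °C. CCF4 loaded 1 h at RT; 460/530 nm ratio gave %activity and AC50.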

[10] = Stat Signaling Pathway (AID 446; active = well fitted curve in either direction with a large enough effect, not every such curve was filed as active); conditions: ME-180 (cervical carcinoma) SIE beta-lactamase reporter, IL-6 stimulated, 5 h; at 7.69 µM (top of the series) unless noted
Procedure, shortened: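 FRET read-out (405 nm excitation, 460/530 nm emission) of a beta-lactamase reporter under a STAT-inducible element in ME-180 cervical carcinoma cells. Cells with compound receive 40 pM IL-6 for 5 h. Values are normalised to AC90 stimulation and AC90 JAK-inhibitor controls.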

[11] = target: Cytochrome P450 3A4 (Homo sapiens) (UniProt P08684); assay: qHTS Assay for Inhibitors and Substrates of Cytochrome P450 3A4 (AID 884); note: nearly all actives have a fitted effect of over 50% in size; note: potency is the fitted concentration of half-maximal effect
Procedure, shortened: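 Luminescent readout of luciferin produced by CYP3A4 (20 nM) dealkylation of Luciferin-PPXE, 25 uM (its KM). NADPH-driven reaction ran 60 min at RT after 10 min compound preincubation; data scaled to 57 uM ketoconazole as 100% inhibition.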

[12] = target: Cytochrome P450 3A4 (Homo sapiens) (UniProt P08684); assay: qHTS Assay for Activators of Cytochrome P450 3A4 (AID 885); note: nearly all actives have a fitted effect of over 65% in size
Procedure, shortened: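 Luminescent readout of luciferin formed from 25 uM Luciferin-PPXE (KM level) by 20 nM CYP3A4 in 200 mM KPO4, with 60 min NADPH-driven reaction at room temperature after 10 min compound exposure. Ketoconazole (57 uM) defined 100% inhibition.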

[13] = target: Cytochrome P450 2C19 (Homo sapiens) (UniProt P33261); assay: qHTS Assay for Inhibitors and Substrates of Cytochrome P450 2C19 (AID 899); note: potency is the fitted concentration of half-maximal effect; nearly all actives have a fitted effect of over 60% in size
Procedure, shortened: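 5 nM human CYP2C19 with 10uM Luciferin-H EGE (at KM) in 50mM KPO4, compound preincubated 10 min at 37C, then NADPH regeneration for 60 min at 37C. Luciferin read by luminescence after detection reagent; normalized to 57uM ketoconazole as full inhibition.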

[14] = qHTS Assay for Lipid Storage Modulators (AID 1519; calls by dose curve); conditions: Drosophila S3 cells, BODIPY lipid droplet/cell ratio, laser cytometry, cells loaded with oleic acid
Procedure, shortened: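 Cells seeded at 5,000 per well were treated with compounds over a concentration series and loaded with oleic acid (400 uM, as added). Lipid droplet fluorescence (488 nm excitation, 500-530 nm channel) was read by laser-scanning cytometry and normalized to 20 uM Triacsin C.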

[15] = target: Dual specificity protein kinase CLK4 (Homo sapiens) (UniProt Q9HAZ1); assay: qHTS Assay for Inhibitors of CDC-like Kinase 4 (Kinase-Glo Assay) (AID 1770); note: potency is the fitted concentration of half-maximal effect; nearly all actives have a fitted effect of over 65% in size
Procedure, shortened: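 Substrate mix (RS peptide 100 uM, ATP 1 uM) dispensed, compound pinned in, then Clk4 added to 25 nM final. Incubated 4.5 h at RT; Kinase-Glo reagent added, luminescence read after 5 min.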

[16] = target: Dual specificity protein kinase CLK4 (Homo sapiens) (UniProt Q9HAZ1); assay: qHTS Assay for Inhibitors of CDC-like Kinase 4 (ADP-Glo Assay) (AID 1771); note: potency is the fitted concentration of half-maximal effect; nearly all actives have a fitted effect of over 70% in size
Procedure, shortened: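 25 nM Clk4, 100 uM RS peptide, 1 uM ATP (final); 2 mM MgCl2, 0.5 mM EGTA, 2.5 mM DTT, 0.01% Triton X-100; 1 hr RT. ADP-Glo readout: ATP depletion 45 min, conversion/luciferase 30 min, luminescence.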

[17] = target: Ubiquitin carboxyl-terminal hydrolase 1 (Homo sapiens) (UniProt O94782); assay: Inhibitors of USP1/UAF1: Pilot qHTS (AID 504865);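 note: rhodamine fluorescence freed from ubiquitin-rhodamine substrate followed over time; top concentration of the series differs between compounds; % is set by controls: 0 for no effect and ±100 for the full control effect; nearly all actives have a fitted effect of over 35% in size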
Procedure, shortened: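 In 50mM HEPES pH 7.8 containing 0.5mM EDTA, 1mM TCEP, 0.1 mg/ml BSA and 0.01% Tween-20, 1nM USP1/UAF1 is exposed to compound for 15 min, then Ub-Rho (150nM final) is added and fluorescence is read over time.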

[18] = target: Rap guanine nucleotide exchange factor 3 (Homo sapiens) (UniProt O95398); assay: Confirmatory qHTS for antagonist of cAMP-regulated guanine nucleotide exchange factor 3 (EPAC1) (AID 1645880);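 note: plate controls were DMSO only for no effect and full effect of the ATA control for full effect; nearly all actives have a fitted effect of over 55% in size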
Procedure, shortened: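 Released BODIPY-GDP fluoresces less than Rap1-bound BODIPY-GDP; the signal is followed at 480/540 nm at 5-min intervals over 30 min, after 5 min at room temperature. Reactions contain 100 nM EPAC1, 250 nM RAP1B-BODIPY-GDP and 50 uM GDP; results are normalized to ATA and DMSO.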

[19] = target: Rap guanine nucleotide exchange factor 3 (Homo sapiens) (UniProt O95398); assay: Confirmatory qHTS for agonist of cAMP-regulated guanine nucleotide exchange factor 3 (EPAC1) (AID 1645881);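 note: EPAC1 catalysed release of BODIPY-GDP from Rap1B seen as fluorescence loss; 100% = effect of cAMP agonist control; nearly all actives have a fitted effect of over 75% in size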
[20] = target: Rap guanine nucleotide exchange factor 4 (Homo sapiens) (UniProt Q8WZA2); assay: Confirmatory qHTS for agonist of cAMP-regulated guanine nucleotide exchange factor 4 (EPAC2) (AID 1645884);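 note: nucleotide exchange releases bodipy-GDP from Rap1 and this lowers its fluorescence; % is set by controls: 0 for no effect and ±100 for the full control effect; nearly all actives have a fitted effect of over 65% in size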
[21] = target: Rap guanine nucleotide exchange factor 4 (Homo sapiens) (UniProt Q8WZA2); assay: Confirmatory qHTS for antagonist of cAMP-regulated guanine nucleotide exchange factor 4 (EPAC2) (AID 1645885); note: % is set by controls: 0 for no effect and ±100 for the full control effect; nearly all actives have a fitted effect of over 25% in size
[22] = target: Cytochrome P450 2C9 (Homo sapiens) (UniProt P11712); assay: qHTS Assay for Inhibitors and Substrates of Cytochrome P450 2C9 (AID 883); note: % is set by controls: 0 for no effect and ±100 for the full control effect; nearly all actives have a fitted effect of over 60% in size
Procedure, shortened: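 Human CYP2C9 (10nM) with Luciferin-H at 100uM (its KM) in 25mM KPO4; compound preincubated 10 min at 37C, then NADPH regeneration for 60 min at 37C. Luciferin read by luminescence after detection reagent; normalized to 57uM sulphaphenazole as full inhibition.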

[23] = target: Cytochrome P450 2D6 (Homo sapiens) (UniProt P10635); assay: qHTS Assay for Inhibitors and Substrates of Cytochrome P450 2D6 (AID 891); note: potency is the fitted concentration of half-maximal effect; nearly all actives have a fitted effect of over 60% in size
Procedure, shortened: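 Luminescent read-out of luciferin formed by 5 nM human CYP2D6 demethylating 30 uM Luciferin-ME EGE (Km level) over 60 min at room temperature after NADPH regeneration addition. Data normalized to full inhibition by 1.43 uM quinidine.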

[24] = target: DNA dC->dU-editing enzyme APOBEC-3G (Homo sapiens) (UniProt Q9HC16); assay: qHTS for inhibitors of Vif-A3G interactions: Validation (AID 588379); note: 0% is about no effect
Procedure, shortened: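 Yellow fluorescence (Ex 488, Em 500-530) of Vif-coexpressing HeLa A3G-eYFP cells, scanned by Acumen cytometer, reports blocked A3G degradation. Cells plated at 700/well overnight at 37 deg C before compound addition, then a further overnight compound incubation at 37 deg C.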

[25] = measured here: cell count channel max response
[26] = measured here: lipid channel max response

Glucocorticoid receptor (Homo sapiens), sequence (P04150 whole entry, looked up, the tested form may be a part): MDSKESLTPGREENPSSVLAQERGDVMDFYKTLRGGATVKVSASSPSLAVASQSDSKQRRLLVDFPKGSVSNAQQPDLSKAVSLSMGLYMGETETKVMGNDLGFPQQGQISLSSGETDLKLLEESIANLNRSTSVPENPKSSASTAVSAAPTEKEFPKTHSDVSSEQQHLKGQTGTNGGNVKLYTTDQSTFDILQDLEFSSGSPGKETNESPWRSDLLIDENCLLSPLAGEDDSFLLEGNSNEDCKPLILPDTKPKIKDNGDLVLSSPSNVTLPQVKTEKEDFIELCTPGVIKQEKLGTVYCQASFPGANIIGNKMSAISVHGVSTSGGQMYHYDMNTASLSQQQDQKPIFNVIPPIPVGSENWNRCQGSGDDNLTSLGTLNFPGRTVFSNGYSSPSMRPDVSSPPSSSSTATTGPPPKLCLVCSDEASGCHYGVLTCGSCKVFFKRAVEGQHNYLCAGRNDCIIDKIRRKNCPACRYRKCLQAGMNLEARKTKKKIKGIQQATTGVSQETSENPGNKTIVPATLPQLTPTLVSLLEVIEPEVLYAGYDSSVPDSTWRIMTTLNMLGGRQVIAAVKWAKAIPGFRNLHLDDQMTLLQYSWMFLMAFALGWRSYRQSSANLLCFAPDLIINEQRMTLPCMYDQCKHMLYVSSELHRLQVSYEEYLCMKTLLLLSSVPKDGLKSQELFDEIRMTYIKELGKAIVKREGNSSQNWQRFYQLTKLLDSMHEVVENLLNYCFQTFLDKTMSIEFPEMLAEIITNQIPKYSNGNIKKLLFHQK
Rap guanine nucleotide exchange factor 3 (Homo sapiens), sequence (O95398 whole entry, looked up): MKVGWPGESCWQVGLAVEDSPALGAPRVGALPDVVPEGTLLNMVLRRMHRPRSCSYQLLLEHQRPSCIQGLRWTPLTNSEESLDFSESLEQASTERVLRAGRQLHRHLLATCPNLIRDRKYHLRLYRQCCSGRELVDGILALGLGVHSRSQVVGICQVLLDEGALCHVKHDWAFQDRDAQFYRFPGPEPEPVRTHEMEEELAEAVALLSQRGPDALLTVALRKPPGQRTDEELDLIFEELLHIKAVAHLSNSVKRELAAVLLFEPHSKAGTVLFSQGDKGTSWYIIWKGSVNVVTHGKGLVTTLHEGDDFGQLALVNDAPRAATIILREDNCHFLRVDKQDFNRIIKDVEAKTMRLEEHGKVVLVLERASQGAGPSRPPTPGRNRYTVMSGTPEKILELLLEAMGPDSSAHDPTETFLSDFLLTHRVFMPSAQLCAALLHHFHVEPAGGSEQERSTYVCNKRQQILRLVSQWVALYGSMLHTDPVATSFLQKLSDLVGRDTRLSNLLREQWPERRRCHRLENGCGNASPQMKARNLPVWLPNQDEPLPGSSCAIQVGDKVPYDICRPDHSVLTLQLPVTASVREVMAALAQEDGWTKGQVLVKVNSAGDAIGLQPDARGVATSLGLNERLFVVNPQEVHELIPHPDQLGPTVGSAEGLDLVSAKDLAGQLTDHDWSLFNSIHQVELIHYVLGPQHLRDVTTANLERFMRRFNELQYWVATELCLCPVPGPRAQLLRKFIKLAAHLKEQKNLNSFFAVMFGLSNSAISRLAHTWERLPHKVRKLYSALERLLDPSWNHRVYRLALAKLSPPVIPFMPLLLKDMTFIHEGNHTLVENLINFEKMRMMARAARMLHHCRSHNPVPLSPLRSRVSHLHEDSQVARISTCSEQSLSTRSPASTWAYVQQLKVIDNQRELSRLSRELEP
Ubiquitin carboxyl-terminal hydrolase 1 (Homo sapiens), sequence (O94782 whole entry, looked up): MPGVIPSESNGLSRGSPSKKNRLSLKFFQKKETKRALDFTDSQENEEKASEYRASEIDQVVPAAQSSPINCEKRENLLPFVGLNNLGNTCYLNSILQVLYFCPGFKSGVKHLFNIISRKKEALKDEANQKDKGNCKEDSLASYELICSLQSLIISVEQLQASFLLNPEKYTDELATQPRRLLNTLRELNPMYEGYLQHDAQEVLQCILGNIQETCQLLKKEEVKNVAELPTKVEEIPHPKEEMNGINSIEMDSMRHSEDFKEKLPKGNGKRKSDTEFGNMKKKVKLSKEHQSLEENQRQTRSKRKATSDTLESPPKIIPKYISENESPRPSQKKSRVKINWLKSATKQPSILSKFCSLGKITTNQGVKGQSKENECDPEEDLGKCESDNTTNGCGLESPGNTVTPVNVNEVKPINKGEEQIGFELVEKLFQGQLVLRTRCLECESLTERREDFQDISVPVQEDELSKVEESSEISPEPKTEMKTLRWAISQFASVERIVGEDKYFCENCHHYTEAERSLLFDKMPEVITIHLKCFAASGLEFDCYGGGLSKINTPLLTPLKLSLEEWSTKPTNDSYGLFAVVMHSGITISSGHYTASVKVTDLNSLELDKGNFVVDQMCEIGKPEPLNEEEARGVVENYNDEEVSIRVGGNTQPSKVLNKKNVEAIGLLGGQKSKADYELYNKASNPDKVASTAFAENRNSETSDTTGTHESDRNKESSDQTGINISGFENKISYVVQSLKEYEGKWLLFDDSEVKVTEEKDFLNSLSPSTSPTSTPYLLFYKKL
3',5'-cyclic-AMP phosphodiesterase 4B (Homo sapiens), sequence (Q07343 whole entry, looked up): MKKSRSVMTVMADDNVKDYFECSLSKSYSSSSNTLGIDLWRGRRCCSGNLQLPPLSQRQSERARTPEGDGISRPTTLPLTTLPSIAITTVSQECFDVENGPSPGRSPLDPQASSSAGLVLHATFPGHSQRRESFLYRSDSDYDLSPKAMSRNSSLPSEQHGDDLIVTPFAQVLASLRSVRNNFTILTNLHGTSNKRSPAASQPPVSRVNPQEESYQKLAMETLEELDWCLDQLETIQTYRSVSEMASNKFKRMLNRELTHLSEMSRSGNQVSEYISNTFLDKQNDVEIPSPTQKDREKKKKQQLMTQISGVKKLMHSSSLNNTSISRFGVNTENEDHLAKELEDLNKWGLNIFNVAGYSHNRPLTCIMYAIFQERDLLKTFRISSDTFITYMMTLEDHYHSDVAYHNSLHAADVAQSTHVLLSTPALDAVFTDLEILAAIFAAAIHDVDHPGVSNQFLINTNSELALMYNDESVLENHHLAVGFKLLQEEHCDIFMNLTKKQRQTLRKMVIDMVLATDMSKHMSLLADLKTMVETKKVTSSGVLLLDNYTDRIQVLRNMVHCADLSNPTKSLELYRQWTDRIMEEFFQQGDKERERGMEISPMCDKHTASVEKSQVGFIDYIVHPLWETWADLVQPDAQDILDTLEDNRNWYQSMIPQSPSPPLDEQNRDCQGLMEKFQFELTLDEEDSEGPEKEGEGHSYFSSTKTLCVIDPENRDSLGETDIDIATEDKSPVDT
Cytochrome P450 3A4 (Homo sapiens), sequence (P08684 whole entry, looked up): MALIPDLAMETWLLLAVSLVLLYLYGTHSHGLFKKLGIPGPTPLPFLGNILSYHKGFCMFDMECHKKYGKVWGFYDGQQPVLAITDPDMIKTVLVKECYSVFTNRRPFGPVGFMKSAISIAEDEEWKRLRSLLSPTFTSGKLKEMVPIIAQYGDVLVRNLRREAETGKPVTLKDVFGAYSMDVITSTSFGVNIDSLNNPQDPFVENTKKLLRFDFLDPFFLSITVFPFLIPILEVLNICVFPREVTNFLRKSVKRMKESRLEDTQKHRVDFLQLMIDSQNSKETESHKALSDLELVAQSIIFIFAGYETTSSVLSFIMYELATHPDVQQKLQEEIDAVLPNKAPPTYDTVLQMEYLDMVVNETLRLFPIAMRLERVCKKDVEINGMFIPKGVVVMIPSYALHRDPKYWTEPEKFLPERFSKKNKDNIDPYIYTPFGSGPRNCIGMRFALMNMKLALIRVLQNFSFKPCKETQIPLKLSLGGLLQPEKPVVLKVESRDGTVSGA
Cytochrome P450 2C19 (Homo sapiens), sequence (P33261 whole entry, looked up): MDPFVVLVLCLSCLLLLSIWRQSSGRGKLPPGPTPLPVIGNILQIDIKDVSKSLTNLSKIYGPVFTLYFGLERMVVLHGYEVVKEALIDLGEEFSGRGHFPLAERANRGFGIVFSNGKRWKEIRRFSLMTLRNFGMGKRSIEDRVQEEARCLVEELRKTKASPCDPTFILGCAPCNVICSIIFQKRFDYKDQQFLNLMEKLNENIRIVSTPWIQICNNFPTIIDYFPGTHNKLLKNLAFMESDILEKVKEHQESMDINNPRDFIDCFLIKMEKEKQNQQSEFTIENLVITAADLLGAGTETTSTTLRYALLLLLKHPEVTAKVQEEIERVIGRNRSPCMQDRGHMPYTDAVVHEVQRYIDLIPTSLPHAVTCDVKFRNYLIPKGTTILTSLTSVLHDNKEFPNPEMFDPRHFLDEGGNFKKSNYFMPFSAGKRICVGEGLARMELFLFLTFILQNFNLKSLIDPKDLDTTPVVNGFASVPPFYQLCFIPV
Dual specificity protein kinase CLK4 (Homo sapiens), sequence (Q9HAZ1 whole entry, looked up): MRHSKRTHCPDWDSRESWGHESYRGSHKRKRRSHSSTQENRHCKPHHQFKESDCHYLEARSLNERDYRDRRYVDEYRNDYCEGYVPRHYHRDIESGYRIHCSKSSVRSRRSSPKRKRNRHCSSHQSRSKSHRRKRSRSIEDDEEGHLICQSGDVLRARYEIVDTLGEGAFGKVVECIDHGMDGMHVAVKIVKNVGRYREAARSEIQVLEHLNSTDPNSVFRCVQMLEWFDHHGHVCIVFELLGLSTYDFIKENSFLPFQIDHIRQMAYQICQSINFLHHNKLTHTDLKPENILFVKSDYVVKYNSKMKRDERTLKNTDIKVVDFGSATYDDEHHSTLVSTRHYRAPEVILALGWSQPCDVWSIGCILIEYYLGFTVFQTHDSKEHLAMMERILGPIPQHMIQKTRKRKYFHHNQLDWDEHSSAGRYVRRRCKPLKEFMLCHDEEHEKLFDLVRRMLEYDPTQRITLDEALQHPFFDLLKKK

Compound: N#CCCn1c(=O)c(-c2ccc(F)cc2)nc2cnc(Oc3cccc(Cl)c3)nc21
- Potency [1]: 0.501 µM (active)
- Potency [2]: > 9.22 µM (inactive)
- Potency [3]: > 46 µM (inactive)
- Potency [4]: inactive
- Potency [5]: inactive
- outcome [6]: inactive

Compound: COc1cccc(-c2cc(NCCc3c[nH]c4ccc(OC)cc34)ncn2)c1
- Potency [7]: > 11.4 µM (inactive)
- activity change, negative = inhibition [8]: -7.38% (inactive)
- Potency [1]: 0.794 µM (active)
- activity change, negative = inhibition [9]: -9.49% (inactive)
- activity, negative = inhibition [10]: -5.09% (inactive)
- Potency [2]: > 46 µM (inactive)
- Potency [3]: > 46 µM (inactive)
- Potency [5]: inactive
- Potency [11]: 7.94 µM (active)
- Potency [12]: inactive
- Potency [13]: 0.501 µM (active)
- activity change, negative = inhibition ([14]; at 57.5 µM (top of the series)): 7.02% (inactive)
- max response [14, 25]: 8.88%
- max response [14, 26]: 13.2%
- Potency [15]: 4.47 µM (active)
- Potency [16]: 12.6 µM (active)
- Potency [17]: inactive
- Potency [18]: inactive
- Potency [19]: inactive
- Potency [20]: inactive
- Potency [21]: inactive

Compound: C=CCNC(=O)c1cc([N+](=O)[O-])cc2c(=O)[nH]c(Nc3ccc(Cl)c(Cl)c3)nc12
- Potency [12]: inactive
- outcome [6]: inactive

Compound: COc1cc2c(cc1OC)C(=O)Cc1ccc3c(c1CN(C)CC2)OCO3
- Potency [1]: inactive
- Potency [2]: > 46 µM (inactive)
- Potency [3]: > 46 µM (inactive)
- Potency [4]: inactive
- Potency [5]: inactive
- Potency [22]: inactive
- Potency [11]: inactive
- Potency [23]: 0.0251 µM (active)
- Potency [13]: 10 µM (active)
- outcome [24]: inactive
- outcome [6]: inactive

Compound: N[C@H](Cn1ccc(=O)c(O)c1)C(=O)O
- activity change, negative = inhibition [8]: 2.81% [at 17.2 µM] (inactive)
- activity change, negative = inhibition [9]: -2.41% [at 17.2 µM] (inactive)
- activity, negative = inhibition [10]: 3.76% [at 17.2 µM] (inactive)
- Potency [2]: > 20.6 µM (inactive) and > 46 µM (inactive)
- Potency [3]: > 20.6 µM (inactive) and > 46 µM (inactive)
- Potency [4]: inactive
- Potency [5]: inactive
- activity change, negative = inhibition ([14]; at 25.7 µM (top of the series)): -2.4% (inactive)
- activity change, negative = inhibition ([14]; at 57.5 µM (top of the series)): -2.6% (inactive)
- max response [14, 25]: -5.27% and -11.5%
- max response [14, 26]: -7.92% and -12.4%
- Potency [17]: inactive
- outcome [24]: inactive

Compound: Cc1ccccc1-c1ccc2ncnc(N(C)C)c2c1
- Potency [7]: > 11.4 µM (inactive)
- activity change, negative = inhibition [8]: 13.7% (inactive)
- Potency [1]: 0.631 µM (active)
- activity change, negative = inhibition [9]: 7.63% (inactive)
- activity, negative = inhibition [10]: -4.62% (inactive)
- Potency [2]: > 46 µM (inactive)
- Potency [3]: > 46 µM (inactive)
- Potency [4]: inactive
- Potency [11]: 3.16 µM (active)
- Potency [12]: inactive
- Potency [13]: 7.94 µM (active)
- activity change, negative = inhibition ([14]; at 57.5 µM (top of the series)): 1.72% (inactive)
- max response [14, 25]: -2.12%
- max response [14, 26]: -3.73%
- Potency [15]: 15.8 µM (active)
- Potency [16]: 28.2 µM (active)
- Potency [17]: inactive
- Potency [18]: inactive
- Potency [19]: inactive
- Potency [20]: inactive
- Potency [21]: inactive
